Reference: ChEMBL document CHEMBL3433997, “St. Jude Leishmania screening dataset” (2016)

Experiments:
Format in all cases: functional
[1] = target: Solute carrier family 2, facilitated glucose transporter member 1 (Homo sapiens) (UniProt P11166); experiment: ST_JUDE_LEISH: Cytotoxicity at 2uM final concentration against transgenic Leishmania Mexicana promastigotes LmGLUT1 that are glucose transport deficient and complemented with the human glucose transporter GLUT1. Activity is measured by DNA content using SYBR green in vitro
[2] = target: Hexose transporter 1 (Plasmodium falciparum) (UniProt O97467); experiment: ST_JUDE_LEISH: Cytotoxicity at 2uM final concentration against transgenic Leishmania Mexicana promastigotes LmPfHT that are glucose transport deficient and complemented with the Plasmodium falciparum hexose transporter. Activity is measured by DNA content using SYBR green in vitro
[3] = target: Glucose transporter (Leishmania mexicana) (UniProt O61059); experiment: ST_JUDE_LEISH: Cytotoxicity at 2uM final concentration against transgenic Leishmania Mexicana promastigotes LmGT2 that are glucose transport deficient and complemented with the L. Mexicana glucose transporter 2. Activity is measured by DNA content using SYBR green in vitro

Solute carrier family 2, facilitated glucose transporter member 1 (Homo sapiens), sequence (P11166 whole entry): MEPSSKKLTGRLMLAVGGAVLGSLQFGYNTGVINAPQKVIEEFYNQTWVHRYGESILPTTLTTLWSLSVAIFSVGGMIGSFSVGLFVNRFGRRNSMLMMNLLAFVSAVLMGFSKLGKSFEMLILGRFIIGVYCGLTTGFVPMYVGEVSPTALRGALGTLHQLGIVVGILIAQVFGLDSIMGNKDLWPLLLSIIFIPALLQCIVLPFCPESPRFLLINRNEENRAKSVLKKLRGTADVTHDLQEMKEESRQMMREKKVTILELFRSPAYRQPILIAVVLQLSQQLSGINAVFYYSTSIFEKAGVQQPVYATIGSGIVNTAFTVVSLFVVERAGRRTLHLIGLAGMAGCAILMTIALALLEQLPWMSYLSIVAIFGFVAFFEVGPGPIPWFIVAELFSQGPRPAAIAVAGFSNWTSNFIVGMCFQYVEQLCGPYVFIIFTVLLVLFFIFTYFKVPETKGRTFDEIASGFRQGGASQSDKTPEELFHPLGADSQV

Row | Structure (SMILES) | inhibition [1] [%] | inhibition [2] [%] | inhibition [3] [%]
1 | COc1ccccc1NC(=O)Nc1cccc(-c2ccc(-c3nc4cc(C(F)(F)F)ccc4[nH]3)cc2)c1 | 2.16 | 2.07 | 0.72
2 | COc1ccc(CCn2c(=N)c(C(=O)NCc3cccnc3)cc3c(=O)n4cccc(C)c4nc32)cc1 | 5.3 | 4.73 | 0.26
3 | CS(=O)(=O)c1ccc(-c2cncc(Cl)n2)cc1 | 3.73 | 3.42 | 10.2
4 | CCCc1cc(NCc2ccncc2)nc(Nc2ccc(F)cc2)n1 | 13.4 | 8.66 | 2.99
5 | CC1CCN(CCCNc2ccc(C(=O)Nc3ccc(C(F)(F)F)cc3)cc2[N+](=O)[O-])CC1 | 4.71 | 1.65 | 5.07
6 | N#Cc1ccc(N2CCN(Cc3ccc(-c4ccc(-c5nc6cc(C(F)(F)F)ccc6[nH]5)cc4)cc3)CC2)nc1 | 2.63 | 4.69 | 1.55
7 | O=C(Nc1ccc(Cl)c(C(F)(F)F)c1)c1ccc(C(=O)Nc2ccc(Cl)c(C(F)(F)F)c2)cc1 | -2.43 | 1.08 | 0.39
8 | O=C(/C=C/c1ccccc1Cl)NC1CCC(CN2CCC(c3c[nH]c4ccncc34)CC2)CC1 (stereo not drawn) | -0.19 | 0.35 | 1.34
9 | COc1ccc(NC(=O)[C@H](Cc2ccccc2)Nc2cc(C)nc(NCc3ccccc3C)n2)cc1 | 4.42 | 5.01 | 2.59
10 | CC(C(=O)N1CCCC1)N1CCN(S(=O)(=O)c2ccc(C(C)(C)C)cc2)CC1 (stereo not drawn) | -0.57 | 0.46 | 4.07
11 | CCCc1c(Cl)cc(CNCCCNc2nc3ccncc3[nH]2)cc1Cl | 1.35 | 3.89 | 1.39
12 | Clc1ccc(-c2cc(-c3csc(NCCN4CCOCC4)n3)on2)c(Cl)c1 | 12.4 | 9.19 | 10.6
13 | Cc1cc(F)ccc1-c1nc(NCC(O)CNCCc2ccccc2)nc2c1ccc(=O)n2-c1c(F)cccc1F (stereo not drawn) | 5.26 | 4.59 | 6.47
14 | CC(C)c1nc2c(N)nc(N)nc2nc1N | -0.33 | 0.25 | 1.01
15 | CCN(CC)c1ccc2nc(N)nc(N)c2c1 | 8.53 | 16.5 | 7.56
16 | COc1ccc(NC(=O)C2c3ccccc3C(=O)N(C3CCCC3)C2c2cccs2)c(OC)c1 (stereo not drawn) | 1.15 | -0.63 | -1.93
17 | CC(CN1CCN(C)CC1)C(=O)Nc1cccc(-c2cccc(-c3nc4cc(F)ccc4[nH]3)c2)c1 (stereo not drawn) | 6.87 | 5.83 | 5.91
18 | O=C(Nc1ccc2c(c1)CCNCC2)c1ccc(-c2ccc(Cl)cc2)cc1 | 58.3 | 104 | 109
19 | Cc1ccc(-c2ccc(NC(=O)N3CCc4cc(Br)c(N5CCN(C)CC5)cc43)cc2)cn1 | 2.03 | 1.29 | 2.24
20 | Cc1cc(C)c(S(=O)(=O)N2CCCCC(c3cccc(C(F)(F)F)c3)=N2)c(C)c1 | 1.84 | 1.41 | 1.47
21 | NC1CCN(c2nc(NCCCc3ccc(O)cc3)nc(NCc3cccc4ccccc34)n2)CC1 | 0.21 | -3.11 | 2.63
22 | CN(C)C(=O)CCCn1c(CNCCCNc2cc(=O)c3ccccc3[nH]2)cc2c(Cl)cc(Cl)cc21 | 0.57 | 2.54 | 2
23 | O=C(/C=C/c1ccc(Cl)c(Cl)c1)NCCCCCCN1CCCN(C(=O)Nc2cc(Cl)cc(Cl)c2)CC1 | 0.67 | 0.41 | -2.48
24 | O=C(C=CC(=O)N1CCCCC1)NCc1ccccc1 | 2.97 | 3.29 | 2

Row | Structure (SMILES) | inhibition [1] [%] | inhibition [2] [%] | inhibition [3] [%]
25 | O=C(/C=C/c1ccc(Cl)c(Cl)c1)NCCCCCCN1CCCN(C(=O)Nc2ccc(C(F)(F)F)cc2)CC1 | 2.54 | 2.95 | 2.88
26 | O=C(Nc1cccc(OCCN2CCCC2)c1)Nc1ccc(Cl)c(Cl)c1 | 1.92 | 2.15 | 4.58
27 | CCN(CC)c1ccc2nc(N)nc(N)c2c1Cl | 5.94 | 6.11 | 4.52
28 | CN1CCN(c2cccc(Nc3nccc(NCC(O)c4ccccc4)n3)c2)CC1 (stereo not drawn) | 1.83 | 1.6 | 0.06
29 | Cc1cc(N[C@@H](Cc2ccccc2)C(=O)Nc2ccccc2)nc(NCCN2CCCC2)n1 | -2.01 | -2.84 | -2.29
30 | Cc1cc(C)nc(-n2[nH]c(C)c(Cc3ccc(C(C)(C)C)cc3)c2=O)n1 | 4.87 | 5.45 | 2.9
31 | CN(Cc1cccc(O)c1)C1CCCN(c2cc(NC(=O)c3ccc(F)cc3)ccn2)C1 (stereo not drawn) | 3.85 | 6.05 | 5.91
32 | COC(=O)c1ccccc1COc1ccc(CC2(NC(=O)[C@H](Nc3ccc(C#N)c4ccccc34)C(C)(C)C)CCCC2)cc1 | 4.44 | 4.29 | 2.22
33 | Cc1cccc2[nH]cc(C3CCN(CCC4CCN(C(=O)/C=C/c5ccc(Cl)c(Cl)c5)CC4)CC3)c12 | 1.19 | -2.11 | 2.11
34 | O=C(Nc1cccc(N2CCC(NCc3cccnc3)CC2)c1)c1cccc(C(F)(F)F)c1 | 1.16 | 1 | -0.6
35 | COc1ccc2nccc([C@@H](O)CN3CCC(NCC(O)Cc4ccccc4)CC3)c2c1 (stereo partly drawn) | -0.38 | -3.2 | 1.51
36 | Cc1cc(=NN=Cc2ccccc2F)c2cc(C(F)(F)F)ccc2[nH]1 | 1.67 | 3.04 | 0.5
37 | COCCNCc1cccc(-c2ccc(CNC3CCN(Cc4ccccc4)CC3)cc2)c1 | 1.41 | 3.3 | 4.63
38 | COc1ccc(CNCc2cccc(-c3ccc(-c4nc5cccc(C)c5[nH]4)cc3)c2)cc1 | 14 | 9.73 | 7.5
39 | Cc1ccccc1C1CCN(C2CCC(NC(=O)/C=C/c3cccc(C(F)(F)F)c3)CC2)CC1 (stereo not drawn) | 1.86 | 0.37 | 2.39
40 | Nc1c(Cl)cc(C(O)CNCCCCCCOCCc2ccc(CO)s2)cc1Cl (stereo not drawn) | 2.77 | 1.49 | 2.21
41 | COc1ccccc1-c1cccc2c(NC(=O)Nc3ccc4nccc(N5CCN(C)CC5)c4c3)ccnc12 | 1.85 | 2.74 | 2.18
42 | FC(F)(F)c1ccc2c(NCCNc3ccnc4cc(C(F)(F)F)ccc34)ccnc2c1 | 2.33 | 0.31 | 0.92
43 | CC(C)CCn1c(Sc2ccc(C#N)c([N+](=O)[O-])c2)nnc1-c1cccc(Cl)c1 | 9.63 | 9.97 | 8.26
44 | CCc1ccc(C(=O)NC(=O)c2ccccc2O)cc1 | 3.44 | 3.45 | 3.61
45 | c1cc(CNCCc2ccncc2)cc(-c2ccc(-c3nc4ccccc4[nH]3)s2)c1 | 0.32 | -0.86 | -0.99
46 | COc1ccc(CCNCC(O)c2cccc(Br)c2)c(Cl)c1OC (stereo not drawn) | -3.38 | -1.73 | -3.62
47 | CCc1cn2c3c(cc(C(=O)N[C@@H](Cc4ccccc4)[C@H](O)CNCc4cccc(C)c4)cc13)N(C)S(=O)(=O)CC2 | 1.35 | 0.76 | 2.29
48 | Cc1cc(C2CCN(CCCCNC(=O)c3ccc(-c4ccc(C(F)(F)F)cc4)cc3)CC2)c(C)cc1OCC(N)=O | 0.54 | 1.14 | 0.73

Row | Structure (SMILES) | inhibition [1] [%] | inhibition [2] [%] | inhibition [3] [%]
49 | CC(=O)Nc1ccc(OCCCCCOc2ccc(NC(C)=O)cc2Cl)c(Cl)c1 | 1.91 | 1.52 | 1.13
50 | c1ccc(CN2CCC(NCc3ccccc3-c3ccc(CNC4CCCC4)cc3)CC2)cc1 | 4.61 | 3.06 | 6.38
51 | Oc1ccc2[nH]c(-c3cccc(F)c3)nc2c1CN1CCCC1 | 4.75 | 3.49 | 1.21
52 | Cc1cc(-c2cccc(CNC3CCN(C)CC3)c2)ccc1S(=O)(=O)NCc1ccccc1 | 4.02 | 3.65 | 4.62
53 | O=C(/C=C/c1ccc(Cl)c(Cl)c1)NCCCCCN1CCC(NC(=O)Nc2ccccc2Cl)CC1 | 0.63 | 0.55 | 0.27
54 | Cc1ccccc1C1CCN(C2CCC(NC(=O)c3ccc(-c4cccc(C(F)(F)F)c4)o3)CC2)CC1 (stereo not drawn) | 5.47 | 2.19 | 3.24
55 | Cc1cc(-c2nc3ccc(CN4CCN(C)CC4)cc3[nH]2)nn1Cc1cc(Cl)ccc1OCc1ccccc1 | 3.84 | 3.27 | 2.54
56 | CC(=O)Oc1c(C2CCN(CCCCNC(=O)c3ccc(NC(=O)c4ccc(Cl)cc4)cc3)CC2)ccc2ccccc12 | 3.43 | 3.63 | 4.42
57 | O=C(Nc1n[nH]c2nc(-c3ccco3)c(Br)cc12)c1ccc(CN2CCCC2)cc1 | 1.9 | 3.71 | 3.01
58 | COc1ccc(OCCCON2C(=N)N=C(N)NC2(C)C)cc1 | 5 | 1.09 | 1.17
59 | CCCCCN1CCCN(Cc2cccc(NC(=O)c3ccc(-c4ccccc4)cc3)c2)CC1 | -0.68 | -0.99 | 2.3
60 | COc1ccc2nccc([C@@H](O)CN3CCC(NCc4nc5cc(F)cc(F)c5[nH]4)CC3)c2c1 | 3.31 | 4.04 | -0.63
61 | C=C[C@]1(C)C[C@@H](OC(=O)NC(=O)C2CCN(C(=O)CSc3ccccc3)CC2)[C@]2(C)[C@H](C)CC[C@]3(CCC(=O)[C@H]32)[C@@H](C)[C@@H]1O | 10.2 | 11.6 | 5.56
62 | CC(C(=O)Nc1ccc(Br)cc1Br)N1CCN(C(=O)c2ccco2)CC1 (stereo not drawn) | -0.66 | 1.36 | 1.86
63 | CC(=O)Nc1ccc(CN2CCCN(c3cc(NC(=O)c4cccc(C)c4)ccn3)CC2)cc1 | 8.6 | 11.9 | 10.9
64 | CC(=O)Nc1ccc(CN(C)C2CCN(c3cc(NC(=O)c4cccc(C)c4)ccn3)CC2)cc1 | 2.4 | 3.41 | 2.5
65 | c1cc(Nc2nc(-c3ccc(-c4csc(Nc5ccncc5)n4)cc3)cs2)ccn1 | -1.93 | -1.56 | -1.05
66 | COc1ccc2nccc([C@@H](O)CN3CCC(NCc4cc5cccc6c5n(c4=O)CCC6)CC3)c2c1 | 2.12 | 2.16 | 2.27
67 | Oc1cc(Nc2ccnc3ccc(I)cc23)c(F)cc1Cl | 0.49 | 1.05 | -1.45
68 | Nc1c2c(nc3ccc(NC(=O)c4ccc([N+](=O)[O-])cc4)cc13)CCCC2 | -1.93 | -0.82 | -1.11
69 | CC1(C)N=C(N)N=C(N)N1OCC1COc2ccccc2O1 (stereo not drawn) | 1.54 | 0.64 | 0.96
70 | c1ccc2sc(Sc3ncnc4sccc34)nc2c1 | 2.07 | -1.08 | 0.27
71 | CCNc1cc(C(=O)N[C@@H](Cc2ccccc2)[C@H](O)CNCc2cccc(-c3cncnc3)c2)cc(N2CCCC2=O)c1 | 3.81 | 3.48 | 4.42
